Data on 68 compounds can be found in PubChem BioAssay AID1814 (Broad Institute, 2009).

In all, about 300,000 compounds went through this assay and about 22,000 (7.3%) were called active. About 2% were inconclusive and are not listed. The entries come from a sample that favours actives as a whole. Values without a mark were called inactive. Rule as the data show it: active = activity score below about -60%; inconclusive = mostly about -28% to -61%; inactive = positive scores.

This assay in a line: Activators working through SNCA 5'UTR binding (MLPCN) (AID 1814). Conditions: alpha-synuclein 5'UTR reporter, activators screen; stronger effect = lower value; tested at 7.5 µM.
In the case of `CCOc1ccc(NC(=O)c2ccc(NC(=O)COC(=O)c3ccc(NC(=O)CC#N)cc3)cc2)cc1`, the activity score is -88.1% (active). With `Cc1ccn2cc(-c3nonc3C)cc2c1`, the activity score is -128% (active). Next, `Cc1ccc(-n2nc(C)c(/C=N/NC(=O)c3cccs3)c2Cl)cc1`: -87.3% (active); `Cc1cccc(-[n+]2c(-c3cccc(Br)c3)[nH]c3nc4ccccc4nc32)c1`: 73.9%. The value for `O=C(CCSc1ccccc1)N1CCN(c2ccccc2F)CC1` was -115% (active); that for `Cc1ccc2cc(/C=N/Nc3ccc(C(=O)O)cc3)c(Cl)nc2c1` was -167% (active); that for `Cc1cc(=O)oc2cc(OCC3CC(c4ccccc4Cl)=NO3)ccc12` (stereo not drawn) was -132% (active).

On to `O=C(Nc1cc(C(F)(F)F)ccc1Cl)c1cc(C2CC2)on1`, for which the activity score is -77.3% (active). For the compound `COc1cc2ccccc2cc1C(=O)Nc1ccncc1`, the activity score was -70.2% (active). The value for `CCC(=O)Nc1ccc(C(=O)Nc2cccc(OC)c2)cc1` was -74.7% (active); that for `COC(=O)c1c(NC(=O)c2ccc(S(=O)(=O)N3CCOCC3)cc2)sc2c1CCN(C(C)C)C2` was -85.3% (active). The value for `O=C(NC1=NCCS1)c1ccc(Cl)s1` was -112% (active). The value for `Cc1ccccc1Nc1nc(-c2cccnc2)cs1` was -179% (active); that for `COc1ccc(/C(O)=C2/C(=O)C(=O)N(CCCN(C)C)C2c2ccccc2)cc1OC` (stereo not drawn) was -86.9% (active); that for `CC1CCc2c(sc3nc4n(c(=O)c23)CCS4)C1` (stereo not drawn) was -71.6% (active). With `Cc1nc(-c2ccccc2)sc1C(=O)/C=C/N(C)C`, the activity score was -76.2% (active).

As to `CN(C)c1ccc(-c2nnc(-c3cccnc3)o2)cc1`, the activity score was -195% (active). On to `CCn1c(=N)n(CC(=O)c2cccc(OC)c2)c2ccccc21`, for which the activity score was -124% (active). As to `COc1ccc(-c2nc3n(c2Br)CCC3)cc1`, the activity score is -122% (active). On to `O=C(c1cc(-c2ccc(Cl)cc2)on1)N1CCN(c2ccccc2)CC1`, for which the activity score is -113% (active). Next, `Cc1nonc1NC(=O)CSc1nc2ccccc2cc1C#N`: -91.1% (active). The value for `OCCCNc1nccc(-c2cc(Nc3cccc(Cl)c3)ncn2)n1` was 73.3%. With `Cc1ccc(CN2C(=O)N/C(=C/c3cc(C)n(-c4ccccn4)c3C)C2=O)cc1`, the activity score was -88.6% (active).

Regarding `CCCCCc1ccc(-c2ccc(OCC)cc2)nc1`, the activity score is 79.7%. Consider `CCN1CCN(C(=O)CSc2ccc(C)cc2)CC1`, for which the activity score is -69.7% (active). Take `CC1(C)C2CC=C(/C=N/NC(=O)c3ccc(Cl)cc3)C1C2` (stereo not drawn): the activity score is -63.4% (active). The value for `CC[C@]1(O)C[C@@H]2CN(CCc3c([nH]c4ccccc34)[C@@](C(=O)OC)(c3cc4c(cc3OC)N(C)[C@H]3[C@@](O)(C(=O)OC)[C@H](OC(C)=O)[C@]5(CC)C=CCN6CC[C@]43[C@@H]65)C2)C1` was 77.2%; that for `Cc1ccc2nc(Nc3ccccc3)cc(C)c2c1` was -82.2% (active); that for `COC(=O)c1c(NC(=O)c2ccccc2F)sc2c1C(C(=O)OC)CC2` (stereo not drawn) was -72.4% (active).

Take `C=CCSc1nnc(NC(=O)c2ccc(NC(C)=O)cc2)s1`: the activity score is -64.4% (active). Consider `Fc1ccccc1COc1cccc2cccnc12`, for which the activity score was -134% (active). On to `O=C1CCCc2c1[nH]c1ccc(Br)cc21`, for which the activity score is 89%. The value for `COc1ccc(-c2nc(-c3ccccc3)no2)c(OC)c1` was 68.9%. The value for `Brc1ccc(-c2noc(-c3ccccc3)n2)o1` was -80.6% (active); that for `CC(=C/c1ccccc1)/C=N/NC(=O)c1cc(C)oc1C` was -125% (active). The value for `COc1ccccc1OCC(=O)O/N=C(\N)c1ccccn1` was -121% (active); that for `CSc1ccccc1NC(=O)c1ccc2c(c1)CCN2S(C)(=O)=O` was -66.1% (active). For the compound `Cc1ccnc(NC(=O)c2ccoc2C)c1`, the activity score was -147% (active). The value for `COc1ccc2c3c1O[C@H]1C[C@@H](O)C=C[C@@]31CCN(C)C2` was 62%. Turning to `Cc1ccc(C(=O)NNc2ncnc3ccccc23)cc1`, the activity score is -131% (active). As to `O=C(NCCC1=CCCCC1)c1ccc(Cl)c([N+](=O)[O-])c1`, the activity score is -108% (active). The value for `Cc1cccc(CS(=O)(=O)c2ncc(Cl)c(C(=O)Nc3ccc(F)cc3)n2)c1` was 59.7%; that for `Cc1cc(C(=O)N/N=C/c2ccc(N3CCOCC3)cc2)c(C)o1` was -87.1% (active). In the case of `CSc1nsc(NC(=O)Nc2ccccc2)n1`, the activity score was -123% (active). Consider `O=C(O)C1CCN(C(=O)OCc2ccccc2)CC1`, for which the activity score is -142% (active). Next, `Cc1ccc(NC(=O)c2cc(-c3ccccc3O)n[nH]2)cc1C`: -129% (active); `CCOc1ccc(N/C=C/C(=O)c2cc(OC)c(OC)c(OC)c2)cc1`: -117% (active). As for `O=c1c2cc(-c3ccccc3)sc2nc2n1N=C(c1cccs1)CS2`, the activity score is -105% (active). Next, `O=C(Cc1cccc2ccccc12)NNC(=O)Nc1ccc(Cl)cc1`: -112% (active); `CCC(C)(C)c1ccc(Oc2ccc(NC(=O)COC(=O)C3=COCCO3)cc2)cc1`: 90.6%; `Cc1c(C(=O)Nc2ccccc2)sc2nc3n(c(=O)c12)CCCCC3`: -136% (active). With `O=C1c2ccccc2C(=O)c2c1cccc2N1CCN(CCO)CC1`, the activity score was -64.5% (active). Take `N=c1c2c3c(sc2nc2n1CCCCC2)CCCC3`: the activity score was -89.5% (active). With `CCN(CC)S(=O)(=O)c1cc(C(=O)Nc2ccccn2)ccc1C`, the activity score was -79.9% (active).

With `Cc1ccc(C2CC(c3cccc(NS(C)(=O)=O)c3)=NN2S(C)(=O)=O)cc1` (stereo not drawn), the activity score was -70.6% (active).

As to `COc1ccc(NC(=S)N2N=CCC2c2ccccc2)cc1` (stereo not drawn), the activity score was -137% (active). The value for `CC(C)CNC(=O)C(=O)Nc1ccc(N(C)C)cc1` was -159% (active); that for `CC(C)(C)C(=O)c1cnc(Nc2ccccc2)s1` was -123% (active). The value for `O=C(NNC(=O)c1ccc(Cl)cc1Cl)c1cccs1` was -115% (active). Next, `COc1ccc2nc(NC(=O)c3ccc(Br)s3)sc2c1`: -209% (active); `Cc1ccc(N=C2NC(=O)/C(=C/C=C/c3ccco3)S2)cc1C`: -81.5% (active); `N#Cc1ccc(C2N=C(c3ccccc3)NO2)cc1` (stereo not drawn): -107% (active). For `C/C(=N\NC(=O)c1nc(C)cc(C)n1)c1ccccc1`, the activity score is -137% (active). The value for `O=C(c1cnn2ccccc12)N1CCc2ccccc21` was -123% (active); that for `COc1ccc(C(=O)NCCSc2ccccc2C)cc1` was -113% (active).

Take `CC1(C)CCSC(/C=C/c2ccccc2)=N1`: the activity score was -123% (active). For `CN(c1ccc2nc3ccccc3c(=O)n2n1)C1CCCCC1`, the activity score was 119%. Take `CCS(=O)(=O)n1nc(-c2ccccc2)nc1SCc1ccccc1`: the activity score is -118% (active).
